# Pf growth 96h = inhibits malaria parasite growth, 96 h | Potency, µM (highest dose often 28.7 µM), hits mostly inhibitors | P. falciparum luciferase reporter growth, 96 h | 320,000 tested, 6.9% active
#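 Two parasite generations (96 h, 37 C, 5% CO2) of compound exposure in infected erythrocytes (0.05% parasitemia, 2% hematocrit). Luciferase-reporter P. falciparum; decreased luminescence indicates inhibited growth, aimed at apicoplast-acting delayed death.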
# HCV inh = HCV inhibition. Huh7.5.1 HCVcc-Cre infection, luciferase reporter, 44 h. Potency, µM (highest dose often 41.8 µM), usual class: inhibitors. 340,000 tested, 3.4% active. AID 651820
#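 Whole-lifecycle infectious HCVcc-Cre system; cells 1,000/well, compound then virus (~0.5 moi) added 4 h after plating, 44 h culture. Luciferase read 15 sec following 15 min substrate incubation, room temp.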
# Pf growth 48h = inhibits P. falciparum growth in the first generation, 48 h | P. falciparum luciferase growth in erythrocytes, 48 h | Potency, µM (top dose mostly 28.7 µM), most hits filed as inhibitors | 310,000 tested, 5.9% active
#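 Compounds are pin-transferred into medium, infected erythrocytes (2% hematocrit, 0.1% parasitemia final) are added, and plates sit one parasite generation at 37 C in 5% CO2. Detection reagent is then added and luminescence measured.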
# HCMV inh = inhibitors of human cytomegalovirus | activity change, negative = inhibition, % at 57.5 µM | HFF cells, HCMV-luciferase reporter, 72 h; active compounds read low | 410,000 tested, 4.5% active; in the data active = activity change below about -60%; inconclusive = no clear call, values can overlap the other calls; inactive = above about -39%
#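 Screen run at 2 compound doses on HFFs infected with reporter HCMV, MOI 1 PFU/cell. Luciferase activity from cell lysates at 72 h post infection gave inhibition relative to buffer-only and Salinomycin wells.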
# Hits are given with their value; 0 = inactive; ? = inconclusive; - = not tested or not shown. A selection: hits, their analogues and other compounds. The true share with any hit is near 13%. Unless noted, calls come from the whole dose curve; as a rule, active = well fitted inhibition curve with a large enough effect; inconclusive = small, poorly fitted or top-dose-only effect, or another doubt; inactive = no such curve, though single readings can be large or run the other way.
SMILES,Pf growth 96h,HCV inh,Pf growth 48h,HCMV inh
CCCNC(=O)c1nnc2n1CCN(C(=O)c1ccc(F)c(F)c1)C2,-,-,-,0
COc1ccc(S(=O)(=O)N(Cc2ccccc2)Cc2nc(-c3ccccc3)no2)cc1,-,?,13µM,0
COCc1cc(C2SCC(=O)Nc3c2c(=O)[nH]n3C(C)C)ccc1OC (stereo unspecified),0,5.62µM,0,0
CCc1c(C)sc(NC(=O)c2cc3nc(-c4ccc(OC)cc4)cc(C(F)(F)F)n3n2)c1C(=O)OC,-,-,-,0
Cc1nc2nc(C)c(CCC(=O)N3CCN(c4ccccn4)CC3)c(C)n2n1,0,0,0,0
Cc1cc(NCc2ccccn2)n2ncc(-c3ccccc3)c2n1,0,2.82µM,0,-66.2
CCOC(=O)c1noc2ncn(CC(=O)O)c(=O)c12,-,-,-,0
CCOC(=O)Cn1nc(-c2ccc(Cl)cc2)ccc1=O,9.3µM,?,0,0
c1ccc(Cn2nnnc2C(c2cccnc2)N2CCN(C3CCCCC3)CC2)cc1 (stereo unspecified),13.1µM,0,?,0
Cc1cc(C)cc(N2CC(O)=C(c3nc4ccccc4c(=O)[nH]3)C2=N)c1,0,22µM,0,0
O=C(/C=N\O)NCCCNCc1ccccc1,5.86µM,0,0,0
O=c1[nH]c2ccccc2n1C1CCN(C(c2ccnc3ccccc23)c2nnnn2-c2ccc3c(c2)OCCO3)CC1 (stereo unspecified),-,-,-,-76
CCOC(=O)C1CCN(C(=O)Cn2cnc3sc(C)c(S(=O)(=O)N4CCC(C)CC4)c3c2=O)CC1,0,0,4.1µM,0
COc1ccc2cc3cc(C(=O)NCc4ccccn4)oc3nc2c1,0,0,6.6µM,0
COc1ccc(OCCN2CCN(C(=O)c3ccc(OC)c(OC)c3)CC2)cc1,0,8.9µM,0,0
O=C(Cn1c(=O)n(-c2ccccc2)c(=O)c2c3c(sc21)CCCC3)Nc1cccc(F)c1,-,-,-,0
COc1ccc(C(CNC(=O)c2ccc(NS(=O)(=O)c3ccc(F)c(C)c3)cc2)N2CCOCC2)cc1 (stereo unspecified),0,0,10µM,0
Cc1ccc(Cl)cc1N1CCN(S(=O)(=O)c2cn(C)c(C)n2)CC1,-,-,-,0
COc1ccc(-c2cc(C)no2)cc1S(=O)(=O)NCc1ccco1,-,-,-,0
Cn1c2ccccc2c(=O)c2cc(C#CC3(O)CCCCC3)ccc21,0,0,0,0
O=C1OCC2=C1C(c1ccc(F)cc1)c1cc3c(cc1N2)OCO3 (stereo unspecified),0,?,0,-92.9
CC(NC(=O)c1c2c(nc3ccccc13)C(=O)N(C1CCCCC1)C2)c1ccccc1 (stereo unspecified),-,-,-,0
CCOc1cc(C(=O)NCCc2sc(-c3ccc(F)cc3)nc2C)cc(OCC)c1OCC,-,-,-,0
CCOC(=O)CC(=O)CSc1ccc2nnc(-c3ccccc3)n2n1,?,0,3.7µM,0
COc1ccc(CC2NCC(O)C2OC(C)=O)cc1 (stereo unspecified),-,0.56µM,-,-109
SMILES,Pf growth 96h,HCV inh,Pf growth 48h,HCMV inh
O=C(NCCc1cccs1)c1ccc(Cn2c(SCc3ccccc3)nc3cccnc32)cc1,-,-,-,0
CCN(C(=O)c1cc(S(=O)(=O)N2CCOCC2)cn1C)c1ccc(OC)cc1,-,-,-,-66.9
CCCn1c(C(C)Nc2nc(-c3ccc(Cl)c([N+](=O)[O-])c3)cs2)nc2ccccc21 (stereo unspecified),5.9µM,?,13µM,0
COc1ccc(C(CNC(=O)c2cccc(S(=O)(=O)Nc3ccc(C)cc3)c2)N2CCCCC2)cc1 (stereo unspecified),9.3µM,3.2µM,8.3µM,0
CCCCOc1ccc(C(=O)NCC(=O)N2CCN(Cc3ccc4c(c3)OCO4)CC2)cc1,?,?,?,-68
COC(=O)C1(C(=O)OC)C[C@H](c2ccc(OC)cc2)N(Cc2ccccc2OC)[C@@H]1c1ccc(OC)cc1,-,-,-,0
CCOC(=O)N1CCC(Nc2ccc3nnc(-c4ccccc4)n3n2)CC1,0,14µM,-,0
COCc1cc(C)nc2sc(C(=O)Nc3cc(C)ccc3F)c(N)c12,-,-,-,0
N#CCC1c2ccccc2CCN1C(=O)Nc1ccc(C(F)(F)F)cc1 (stereo unspecified),5.9µM,?,13µM,0
COc1ccccc1OCCn1cc(/C=N/NC(=O)c2ccncc2)c2ccccc21,0,0,0,0
CCSC1=C(C#N)C2(CCCCC2)C(C#N)C(=O)N1 (stereo unspecified),0,0,0,0
CC(C)(C)NC(=O)c1ccc(C(=O)NC(C)(C)C)cc1,0,0,0,-
CCN(C(=O)c1cc(S(=O)(=O)N2CCCCC2)c[nH]1)c1ccc(OC)cc1,0,0,0,-66.7

# Source: PubChem BioAssay (National Center for Advancing Translational Sciences (NCATS))
